# In PubChem BioAssay AID1745850 (National Center for Advancing Translational Sciences (NCATS), 2022):
# Hit rate of the full screen: of about 2,100 compounds, about 260 (12%) were called active. Not shown: some 58% with an inconclusive outcome. This is one part of the list. A number with no mark means an inactive call. Calls come from the whole dose curve; as a rule, active = well fitted cell-killing curve with a large enough effect; inconclusive = small, poorly fitted or top-dose-only effect, or effect the other way; inactive = flat fitted curve, though single readings scatter.
# Assay: Viability Counterscreen for Confirmatory qHTS for Inhibitors of ATXN expression; note: nearly all actives have a fitted effect of over 50% in size
# Details: HEK-293 ATXN2-luc cells viability, CellTiter-Fluor, 24 h; activity change, negative = cytotoxicity: at the top concentration
# In short: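 Luminescence read-out (SteadyGlo, 5 min) followed a 30 min Gly-Phe-AFC (25 uM final) viability fluorescence read. ATXN2-luciferase reporter cells were exposed 24 h to a dilution series. Medium-only wells served as the 100% inhibition reference.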
# Potency is the fitted concentration of half-maximal effect.
Compound,"activity change, negative = cytotoxicity",Potency
COC(=O)COc1ccc(-c2nccc(-c3ccccn3)n2)cc1,0.594%,–
O=C(CN1CCCc2ccccc21)N/N=C/c1ccccc1O,-21.2%,–
NC(Cc1ccc(Cl)cc1)c1csc(Nc2nccc(C(F)(F)F)n2)n1 (stereo not given),–,28.2 µM (active)
COc1cccc(/C=N/NC(=O)CC(C)O)c1OC/C=C/c1ccccc1 (stereo not given),-2.85%,–
Cc1ccc(/C=C2\SC(=S)N(CCCC(=O)Nc3cc(C)on3)C2=O)cc1,-20.5%,–
COc1ccc2c(c1)CCCN2S(=O)(=O)c1ccc(Cl)cc1,-21.8% [at 57.5 µM],–
C[C@@H]1ON(C)[C@H]2C[C@H]3c4[nH]c5ccc(-c6ccc7c(c6)OCO7)cc5c4CCN3C(=O)[C@@H]12,-27.8% [at 57.5 µM],–
CCOC(=O)C(NS(=O)(=O)c1ccc(C)cc1)(C(F)(F)F)P(=O)(OCC(C)C)OCC(C)C (stereo not given),-12.5%,–
Cc1[nH]n(-c2ccccc2)c(=O)c1C=Nc1cccc2cccnc12,-11.7%,–
CCOC(=O)/C=C/C(=O)Nc1ccc(Oc2ccccc2)cc1,-17.2%,–
CC(=O)NC(c1cccs1)c1cc([N+](=O)[O-])c2cccnc2c1O (stereo not given),–,12.6 µM (active)
CCOC(=O)COc1ccc(Br)cc1/C=C/c1[nH]c(=O)[nH]c(=O)c1[N+](=O)[O-],-26.2%,–
O=C(CCC(=O)Nc1ccc(Br)cc1)N/N=C/c1ccccc1O,-18.6%,–
CC(=O)c1ccc(N2CCN(CC(O)COC(c3ccccc3)c3ccccc3)CC2)cc1 (stereo not given),-7.3%,–
Cc1cc(C)c2c(CC(=O)Nc3ccc(Cl)cn3)coc2c1,-4.58%,–
Cc1cc2c(c(/C=C/C(=O)c3ccccc3)c1)OC1(C=C2)Oc2ccccc2C(=O)N1C (stereo not given),–,25.1 µM (active)
CC(C)CC(N)c1csc(Nc2ccc(C(=O)N(C)Cc3ccccc3)cn2)n1 (stereo not given),–,14.1 µM (active)
Cc1ccc(S(=O)(=O)/C(=C/Cl)NC(=O)c2ccccc2)cc1,–,22.4 µM (active)
Cc1cc(C)cc(NC(=O)CSc2nc3[nH]ncc3c(=O)[nH]2)c1,-5.78%,–
Cc1c(N=C2C=CC(=O)c3ccccc32)c(=O)n(-c2ccccc2)n1C,–,28.2 µM (active)
CCc1ccc(C(O)c2ncc(-c3cccc(C(F)(F)F)c3)[nH]2)cc1 (stereo not given),-28.4% [at 57.5 µM],–
COC(=O)c1c(C)oc2ccc(N(C(=O)c3ccncc3)S(=O)(=O)c3ccc(C)cc3C)cc12,-23.2%,–
Cc1ccc(S(=O)(=O)NCC(=O)N/N=C/c2ccccc2O)cc1,-10.1%,–
O=C1/C(=C/c2ccncc2)CCC/C1=C\c1ccncc1,–,10 µM (active)
CCN(CC)S(=O)(=O)c1ccc(C)c(NC(=S)N2CCN(c3ccccn3)CC2)c1,-29.4% [at 57.5 µM],–

Compound,"activity change, negative = cytotoxicity",Potency
Cc1cc(C)c2nc(NNC(=O)c3ccc(S(=O)(=O)N4CC(C)CC(C)C4)cc3)sc2c1 (stereo not given),–,11.2 µM (active)
c1ccc(Cn2c(-c3ccccc3)c[n+]3c2SCCC3)cc1,-19.7% [at 57.5 µM],–
COc1ccc(/C(N)=N/OC(=O)N2CCOCC2)cc1,-25.5%,–
Cc1nn2c(NCc3ccccn3)c3c(nc2c1-c1ccccc1)CCC3,–,11.2 µM (active)
O=[N+]([O-])c1c(Nc2ccccn2)cc(Cl)c2nonc12,–,11.2 µM (active)
Cc1nonc1C(=O)N/N=C/c1ccc(O)cc1O,-19%,–
NC(=O)CC(NC(=O)Cc1ccc(Br)cc1)c1ccc(NC2CCCC2)c([N+](=O)[O-])c1 (stereo not given),-17.4%,–
COc1ccccc1OCCN1CSC(=S)N(C)C1,–,20 µM (active)
Cc1cc(Cl)ccc1OCCCC(=O)NNC(=O)c1ccccc1O,-10.4%,–
CCN(CC)c1ccc(C(=O)N/N=C/c2ccccc2OC(F)F)cc1,-18.3%,–
OC(c1ccccc1)(c1nc(-c2ccc3ccccc3c2)cs1)C(F)(F)F (stereo not given),1.3%,–
CCOC(=O)Nc1ccc(N2CCOCC2)c(S(=O)(=O)Nc2ccc(Cl)cc2)c1,-10.2%,–
CC(NC(=O)Nc1cccc([N+](=O)[O-])c1)(C(F)(F)F)C(F)(F)F,-28.5% [at 57.5 µM],–
Cc1cc(N/N=C/c2ccccc2[N+](=O)[O-])nc(-n2nc(C)cc2C)n1,–,12.6 µM (active)
CCOC(=O)C1CCN(C(=O)c2c(C)oc3c2C(=O)c2ccccc2C3=O)CC1,–,25.1 µM (active)
CC1(C)Cc2c(sc(NC(=O)c3ccc(C(=O)c4ccccc4)cc3)c2C(N)=O)C(C)(C)N1,–,28.2 µM (active)
CC(/C=C/c1ccc2c(c1)OCO2)=N\NC(=O)c1cccc([N+](=O)[O-])c1,-22.2% [at 57.5 µM],–
O=C(N/N=C/c1ccc(O)cc1O)c1ccncc1,-15.1%,–
CCn1c(C)cc(C(=O)CN2C(=O)c3ccccc3S2(=O)=O)c1C,-1.78%,–
Cc1ccc(CN2CC(C(=O)Nc3ncc(C)s3)CC2=O)cc1 (stereo not given),-7.83%,–
O=[N+]([O-])c1ccc(/C=N/N=C/c2ccc([N+](=O)[O-])o2)o1,–,7.94 µM (active)
Clc1ccc(CSc2ccc(-c3ccccn3)nn2)cc1,-14.5%,–
O=c1[nH]c(CN2CCN(c3ncccn3)CC2)nc2c(Br)cc(Br)cc12,-9.08%,–
COc1ccc(-c2n(CC(=O)OC3CC(C)CCC3C(C)C)c3ccccc3[n+]2C)cc1 (stereo not given),–,10 µM (active)
Cc1[nH]c(=O)c(C(=O)/C=C/c2ccccc2)c2c1CCCC2,–,20 µM (active)

Compound,"activity change, negative = cytotoxicity",Potency
CCCc1nc2c(c(=O)c3ccccc3n2C)c(=O)n1C1CCCCCC1,–,28.2 µM (active)
COc1cccc(-c2nc(N3CCN(C)CC3)c3ccccc3n2)c1O,-15.2%,–
COc1cc(OC)cc(-c2cc3nc(C)c(CCC(=O)NCc4ccccc4)c(C)n3n2)c1,-17.9% [at 57.5 µM],–
CCCCOc1ccc(NC2=NC3(CCCC3)N=C(N)N2)cc1,-22.7% [at 57.5 µM],–
Cc1ccc(N/C(N)=N/c2nc(C)cc(N3CCCCC3)n2)c(C)c1,–,3.16 µM (active)
CSc1ncnc2c1ncn2CC(=O)C1CCC2C3CCC4=CC(=O)CCC4(C)C3CCC12C (stereo not given),–,17.8 µM (active)
Cn1c2c(c(=O)n(C)c1=O)C(C(F)(F)F)(C(F)(F)F)N=C(CCC1CCCCC1)N2,–,20 µM (active)
COc1cccc(N2CCN(c3nc(-c4ccccc4C)cc(=O)[nH]3)CC2)c1,-27.9%,–
Cc1cc(/C=N/n2cnnc2)c(C)n1-c1ccc(OCc2ccc(Cl)cc2Cl)cc1,–,28.2 µM (active)
COc1ccc(OC)c(NC(=O)CSc2nnnn2-c2ccc3c(c2)OCO3)c1,-28.3% [at 57.5 µM],–
Cc1cc(NC(=O)CSc2nccn2-c2cccc(C)c2C)no1,-14.2%,–
CC(C)Nc1nc(-c2ccccn2)nc(-c2ccccc2)c1C#N,-20.8% [at 57.5 µM],–
Cc1cc(C)c2nc(NNC(=O)c3cc(-c4cccs4)nc4ccccc34)sc2c1,-22.8%,–
Nc1ccn([C@@H]2O[C@H](CO)[C@@H](O)[C@@H]2O)c(=O)n1,-10.9%,–
Cc1ccc(C(=O)N/N=C/c2nc3ccccc3n2C)cc1,-26.8% [at 57.5 µM],–
CCn1c(CCC(=O)Nc2nc3c(s2)CCCC3)nc2cc(S(=O)(=O)N(C)C)ccc21,-6.64%,–
OCCN1CCN(C(=S)c2ccc(-c3ccccc3)cc2)CC1,-13% [at 57.5 µM],–
O=C(CCc1ccccc1)N/N=C/c1cc(Br)ccc1O,-17.3%,–
Cc1cc(C)cc(NC(=O)CCc2nc3sc4c(c3c(=O)[nH]2)CCCC4)c1,-28.2%,–
O=[N+]([O-])c1ccc(O)c(/C=N/Nc2ccccn2)c1,–,10 µM (active)
CN(C)S(=O)(=O)c1cccc(N2C(=O)CC3(CCCCC3)CC2=O)c1,-6.16%,–
O=C(Nc1ccc(NC(=O)c2ccc(Cl)cc2Cl)cc1)c1cccs1,-22.4% [at 57.5 µM],–
Cc1c(C(=O)NCc2ccc(C(F)(F)F)cc2)sc(=O)n1Cc1cccc(F)c1,-16.1% [at 57.5 µM],–
C/C(=N\Nc1cc(N2CCOCC2)nc(C)n1)c1cccc([N+](=O)[O-])c1,-4.32%,–
O=C(CCN1C(=O)C2CC=CCC2C1=O)Nc1nc(-c2ccc(F)c(F)c2)cs1 (stereo not given),-16.4% [at 57.5 µM],–

Compound,"activity change, negative = cytotoxicity",Potency
Cc1cnc(NC(=O)C2CC(=O)N(c3cccc(Cl)c3)C2)s1 (stereo not given),-21%,–
CC(=O)C(C(C)=O)c1c(Cl)c(O)c(O)c2c(C(=O)c3ccccc3)coc12,–,12.6 µM (active)
COc1ccc2nc(NC(=O)C3CCN(S(=O)(=O)c4cccs4)CC3)sc2c1,-16.7%,–
COc1ccc(N2CCN(c3ccnc4cc(Cl)ccc34)CC2)cc1,-16.3%,–
COC(=O)c1ccc(/C=C2/SC(=S)N(CCCC(=O)Nc3ccccn3)C2=O)cc1,–,28.2 µM (active)
Cc1ccc(NC(=O)c2cnc(N3CCN(c4ccccn4)CC3)c3ccccc23)c(Br)c1,–,14.1 µM (active)
CCCc1cc(C(=O)Nc2ccc(C(=O)c3ccc(C)cc3)cc2)n(C)n1,-29%,–
CCN(CC)c1ccc(/C=C/c2cccc[n+]2C)c(OC)c1,–,12.6 µM (active)
Cc1ccc(SCCC(=O)N/N=C/c2ccccc2O)cc1,-12.1%,–
O=C(c1ccco1)N(CCCN1CCOCC1)c1nc(-c2ccc(Cl)cc2)cs1,-12.7%,–
O=C(CNC(=O)C1COc2ccccc2O1)N/N=C/c1ccc(O)cc1O (stereo not given),-22.9%,–
CCN(CC)CCC(=O)Nc1cccc2c1C(=O)c1ccccc1C2=O,–,3.16 µM (active)
Cc1ccc(NC(=O)CCC(=O)c2cc(C)sc2C)nc1,-17.9% [at 57.5 µM],–
Cc1ccc(NC(=O)CSc2ccc(Br)cc2)cc1S(=O)(=O)N1CCOCC1,-29.7% [at 57.5 µM],–
CCN1CCN(C(=S)c2ccc(-c3ccccc3)cc2)CC1,-12% [at 57.5 µM],–
Cc1ccc(S(=O)(=O)c2c(N)n(CC3CCOC3)c3nc4ccccc4nc23)cc1 (stereo not given),-11.5%,–
CCc1ccc(N(CC)C(=O)c2ccc3c(Cl)c4c(nc3c2)CCC4)cc1,-24.3%,–
NS(=O)(=O)c1ccc(CCNC(=O)c2cc(-c3ccccn3)nc3ccc(Br)cc23)cc1,–,35.5 µM (active)
Cc1cc(Nc2cccc([N+](=O)[O-])c2)n2c(nc3ccccc32)c1C#N,–,5.01 µM (active)
N=c1n(CCN2CCCCC2)c2ccccc2n1CC(O)c1ccc(Cl)c(Cl)c1 (stereo not given),–,25.1 µM (active)
COc1cccc(/C=N/Nc2ncnc3c2ncn3Cc2ccccc2)c1O,-7.4%,–
COc1cccc(CN2CCC2(C)C(=O)Nc2cccc3cccnc23)c1OC (stereo not given),-28.3%,–
CCCNC(=O)c1ccc2c(=O)c(O)c(-c3ccc(C)cc3)[nH]c2c1,-21.6% [at 57.5 µM],–
CCOC(=O)c1c(-n2cccc2)sc2c1CCCC2=O,-20% [at 57.5 µM],–
Cc1cc(Cl)ccc1-c1cc2nc(NCCCN(C)C)n(C)c(=O)c2s1,15%,–
